# Screening results: PubChem BioAssay, several laboratories
# Rows were chosen to be rich in hits. Some 2.6% of all compounds tested hit in one or more screens of this group.
# TROY signal inh: inhibitors of TROY-driven NF-kB signaling, primary screen, Q293 LMP1-TROYcd cells, NF-kB luciferase, uHTS. hit rate 0.98% among 360,000. inhibition, % at 10 µM. Q293 LMP1-TROYcd NF-kB luciferase reporter, 4 h;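 active = compounds whose plate-normalised and pattern-corrected inhibition of the luciferase reporter signal at the single screening dose is 50% or more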
# EWS-Fli inh: EWS/Fli-driven NR0B1 reporter inhibitors, primary screen, A673 cells, NR0B1 luciferase, luminescence, MLPCN library; viability-normalised; inhibition, % at 12.6 µM; hit rate 0.67% among 350,000; AID 651661, 2012;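 active = mean inhibition of at least 50% after viability correction, with every replicate also passing that limit; inconclusive = mean reaches 50% but only one of two replicates passes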;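 note: firefly luciferase signal divided by Alamar Blue viability fluorescence both relative to DMSO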
# TWEAK Fn14 block: inhibitors of TWEAK-Fn14 signaling, primary screen, luciferase reporter cells, uHTS | AID 1159606, 2016 | TWEAK-stimulated Fn14 reporter cells, luciferase luminescence, 8 h | inhibition, % at 10 µM | hit rate 2% among 360,000; in the data active = inhibition above about 50%
# LGR2 inh: inhibitors of bursicon-induced LGR2 CRE-luciferase signal, primary screen, cell-based, HEK293, CRE-luciferase reporter, bursicon stimulation; bursicon-stimulated, 4 h; inhibition, % at 9.99 µM; hit rate 0.35% among 380,000; AID 720647, 2013;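 active = drop in luminescence signal, shown as inhibition above about 50% in the replicate tests, limit read from the data, passing the limit was not always enough; inconclusive = probably only some replicates passing the limit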;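 note: agonist challenge used bursicon conditioned medium at about half maximal strength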
# LMP1 NFkB inh: EBV LMP1-driven NF-kappaB luciferase reporter inhibitors, primary screen, cell-based, luminescence, single point. LMP1-induced NF-kappaB luciferase reporter cells. inhibition, % at 12.5 µM. hit rate 0.69% among 350,000; in the data active = inhibition above about 41%; inconclusive = no clear call, values can overlap the other calls
# DNA binding: DNA binders by acridine orange displacement, dose response, counter-screen for EWS/Fli inhibitor project, biochemical, fluorescence polarization, cherry-pick | shares compounds with EWS-Fli inh | salmon sperm DNA acridine orange fluorescence polarization | AC35, µM (doses to about 68 µM) | hit rate 2% among 640 | AID 720586, 2013;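 active = fitted curve reaches a 35% signal fall AC35 below twice the sample's top valid tested dose, actives reach about 48 µM in these data; inactive = the rest, including activity in the rising direction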;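 note: lower polarization ratio signals compound binding to DNA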
# Numbers stand for hits; . = inactive; ? = inconclusive; / = no result given; ! = not confirmed by another sample.
SMILES,TROY signal inh,EWS-Fli inh,TWEAK Fn14 block,LGR2 inh,LMP1 NFkB inh,DNA binding
C[C@@H]1CN([C@@H](C)CO)C(=O)c2cccc(NC(=O)CCCCCC(=O)Nc3ccccc3N)c2O[C@@H]1CN(C)Cc1ccc(Oc2ccccc2)cc1,/,52.8,/,.,/,.
CC1C(=O)N(Cc2cn(CCC3OCCCO3)nn2)CCS(=O)(=O)N1Cc1ccc(-c2ccc(F)cc2)cc1 (stereo not drawn),.,.,.,.,.,/
CN(C)CC1CCC/C(=C\c2ccc(OC(=O)c3ccc(Cl)cc3)cc2)C1=O (stereo not drawn),.,59,.,.,.,.
Cc1nc(N2CCC(C)CC2)c2c(C)c(C(=O)Nc3ccc4c(c3)OCCO4)sc2n1,.,/,.,.,.,/
COc1ccc(C=NNc2nc3ccccc3s2)cc1,57.4,65.6,78.1,77.7,?,.
Cc1nnc(NC(=O)c2cccc(F)c2)s1,.,/,.,/,.,/
Fc1ccc2nc(-c3ccc(CN4CCC(c5nc6ccccc6[nH]5)CC4)cc3)c(-c3ccccc3)nc2c1,/,.,/,.,/,/
C[C@H](CO)N1C[C@H](C)[C@H](CN(C)Cc2ccccc2)Oc2ccc(NC(=O)CCCCCC(=O)Nc3ccccc3N)cc2CC1=O,/,56.1,/,.,/,.
O=c1oc(-c2ccccc2)cc2ccccc12,.,.,.,.,/,/
Nc1ccc(-c2cc3ccccc3c(=O)o2)cc1,.,64.4,.,.,.,.
C[C@@H]1CN([C@@H](C)CO)C(=O)c2cc(C#CC3CCCCC3)cnc2O[C@@H]1CN(C)C(=O)Nc1ccccc1,/,.,/,.,/,/
C[C@@H]1CN([C@@H](C)CO)C(=O)Cc2cc(NS(=O)(=O)c3cccs3)ccc2O[C@H]1CN(C)Cc1ccc(Cl)c(Cl)c1,/,58.8,/,.,/,.
CN1C(=O)c2cc(NC(=O)c3ccc(Cl)cc3)ccc2OC[C@@H]2O[C@@H](CC(=O)NCc3cccc(F)c3)CC[C@H]21,/,61.3,/,.,/,.
COc1ccc2c3c([nH]c2c1)[C@@H](CO)N(Cc1ccc(F)cc1)CC31CCN(C)CC1,/,.,/,.,/,/
C[C@H]1CN([C@@H](C)CO)S(=O)(=O)c2ccc(C3=CCCC3)cc2O[C@@H]1CN(C)C(=O)c1cccnc1,/,.,/,.,/,/
CN(C)C(=O)C[C@@H]1C=C[C@H](NC(=O)C2CCOCC2)[C@H](CO)O1,/,.,/,.,/,/
COc1ccccc1NS(=O)(=O)c1cc(NC(=O)c2cc3ccccc3oc2=O)ccc1C,.,82,.,.,.,.
CCOC(=O)c1[nH]c(C)c(C(=O)OCC(=O)NC2CCS(=O)(=O)C2)c1C (stereo not drawn),.,.,.,.,.,/
COCC(=O)N1C[C@H](C)[C@H](OC)CN(C)C(=O)c2ccc(NC(=O)NC(C)C)cc2OC[C@@H]1C,/,.,/,.,/,/
COc1ccc(CC(N)c2csc(NC(=O)Nc3cccc(C(F)(F)F)c3)n2)cc1 (stereo not drawn),.,53,.,.,/,.
Nc1nc(N)c(-c2cccc(C(F)(F)F)c2)c(Cc2cccc(C(F)(F)F)c2)n1,.,57.5,.,.,.,.
C[C@@H]1CN([C@@H](C)CO)C(=O)c2cccc(NS(=O)(=O)c3ccc(Cl)cc3)c2O[C@@H]1CN(C)Cc1ccc(C(=O)Nc2ccccc2N)cc1,/,53,/,.,/,.
COc1ccc(Cn2cc3c(-c4ccc(F)cc4)nnc-3c3cc(OC)c(OC)cc32)cc1,.,66.4,.,.,69.2,.
C[C@@H]1CCCCO[C@@H](CN(C)S(=O)(=O)c2ccc(Cl)cc2)[C@@H](C)CN([C@H](C)CO)C(=O)c2cc(NC(=O)Nc3cccc4ccccc34)ccc2O1,/,.,/,.,/,/
COc1ccc2c3c([nH]c2c1)[C@H](CO)N(C(=O)NC(C)C)CC31CCN(C(=O)C2CCCC2)CC1,/,.,/,.,/,/
SMILES,TROY signal inh,EWS-Fli inh,TWEAK Fn14 block,LGR2 inh,LMP1 NFkB inh,DNA binding
C[C@@H]1CN([C@@H](C)CO)C(=O)c2cc(-c3ccccc3F)cnc2O[C@@H]1CN(C)C(=O)c1cnccn1,/,.,/,.,/,/
COc1cccc(S(=O)(=O)Nc2ccc3c(c2)[C@@H]2C[C@H](CC(=O)N[C@@H](C)c4ccccc4)O[C@@H](CO)[C@@H]2O3)c1,/,.,/,.,/,/
COc1cccc(S(=O)(=O)N(C)C[C@H]2OCc3cnnn3CCCC(=O)N([C@@H](C)CO)C[C@H]2C)c1,.,60!,.,.,.,.
C[C@H]1CN([C@@H](C)CO)C(=O)CCCn2nncc2CO[C@H]1CN(C)C(=O)CCCN(C)C,/,.,/,.,/,/
COc1ccc(C(=O)CN2C(=O)c3ccccc3S2(=O)=O)cc1,85.5,87.5,101.5,100.6,/,.
CCOc1cc(/C=N/Nc2cc(C)nc(-n3nc(C)cc3C)n2)ccc1O,.,53.4,.,.,70.4,.
Clc1ccccc1OCc1nc(-c2ccccn2)no1,.,/,.,/,.,/
CCCNC(=O)C[C@H]1C[C@@H]2c3cc(NC(=O)NC4CCCCC4)ccc3O[C@@H]2[C@@H](CO)O1,/,.,/,.,/,/
CCc1nc(N)nc(N)c1-c1ccc(Cl)cc1,.,63.6,.,.,.,.
Cc1ccc(NC(=S)NNc2ncc(C(F)(F)F)cc2Cl)cc1,.,/,.,.,.,/
S=C(NCCN1CCOCC1)Nc1ccccc1Cl,.,83.1,.,.,.,.
CC(NC(=O)c1ccco1)c1nc(-c2ccc(C(C)(C)C)cc2)no1 (stereo not drawn),.,78,57,.,.,.
Cc1noc(C)c1S(=O)(=O)N(C)C[C@H]1OCCCC[C@@H](C)Oc2ccc(NC(=O)CCC(F)(F)F)cc2C(=O)N([C@@H](C)CO)C[C@@H]1C,/,.,/,.,/,/
O=C(CNC(=O)Cc1ccccc1)N=Nc1c(O)n(Cc2ccc3c(c2)OCO3)c2ccccc12,.,66.1,.,.,.,.
COCC#Cc1ccc2c(c1)O[C@H](CN(C)Cc1ccccc1)[C@@H](C)CN([C@H](C)CO)S2(=O)=O,/,.,/,.,/,/
COc1ccc(CCCNC(=O)C2Cc3c(-c4ccc5c(c4)OCO5)ccnc3O2)cc1 (stereo not drawn),.,53.4,.,.,/,.
CC1=NN(c2ccc(C)cc2)C(=O)/C1=C\C=C\c1ccccc1,.,60.8,94.4,.,.,.
C[C@H](CO)N1C[C@H](C)[C@H](CN(C)Cc2ccc(Oc3ccccc3)cc2)Oc2ccc(NC(=O)CCCCCC(=O)Nc3ccccc3N)cc2CC1=O,/,60.5,/,.,/,.
C[C@@H]1CN([C@H](C)CO)C(=O)Cc2cc(NC(=O)CCCCCC(=O)Nc3ccccc3N)ccc2O[C@@H]1CN(C)CC1CCCCC1,/,60.5,/,.,/,.
